The whole screen tested about 5,500 compounds, of which about 2,000 (36%) were called active. Inconclusive results (about 18%) are left out. Rule as the data show it: active = normalized growth mostly below about 0.91 (no sharp cut-off); inconclusive = no clear call, values can overlap the other calls; inactive = mostly above about 0.92. The list shows a part of the results.
Assay: chemical genetic growth profiling, strain panel (AID 1159580);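 also: tested at 20 µM; growth read once vehicle control cultures reached saturation at 30 °C; 1 = growth at the plate median or of vehicle wells; lower values mean less growth of the strain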
Conditions: S. cerevisiae deletion strains, growth OD

Measured: normalized growth

N=C(N)c1ccc(OCCCCCOc2ccc(C(=N)N)cc2)cc1 (tested in a mixture with another compound)
inactive: locus YAL013W, strain DEP1, active compounds read low 0.943 | locus YAL040C, strain CLN3, active compounds read low 0.944 | locus YCL061C, strain MRC1 (second series), active compounds read low 0.981 | locus YDR150W, strain NUM1, active compounds read low 0.963 | locus YDR363W, strain ESC2, active compounds read low 0.961 | locus YER002W, strain NOP16, active compounds read low 0.95 | locus YMR263W, strain SAP30, active compounds read low 0.983 | locus YNL175C, strain NOP13, active compounds read low 0.962 | locus YNL197C, strain WHI3, active compounds read low 0.943 | locus YNL224C, strain SQS1, active compounds read low 0.946 | locus YOR083W, strain WHI5 (second series), active compounds read low 0.944 | locus YPL055C, strain LGE1, active compounds read low 0.912 | locus YPL241C, strain CIN2, active compounds read low 0.95
